In test [1] the target is Lysosomal acid glucosylceramidase (Homo sapiens) (UniProt P04062). In words: Glucocerebrosidase-p2 (AID 348; in the data active = potency below about 10 µM). The settings on record: purified GBA, blue fluorogenic substrate, 40 min. The gist of the method:
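Compounds titrated from 0.6 nM upwards against 0.2 nM enzyme in pH 5.9 citric acid/KH2PO4, taurocholate, tween-20; blue fluorogenic substrate 80 uM, 40 min room temperature, stopped and read Ex 365/Em 440 for AC50.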

Test [2] in a line: Cell Viability - Jurkat (AID 426).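 Note: cells exposed to compound for 40 hours at 37 °C before ATP read.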 The settings on record: qHTS. The gist of the method:
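Jurkat (Clone E6-1) cells, 5000/well in complete medium, exposed to compounds for 40 hr at 37C; intracellular ATP measured by CellTiter-Glo luminescence after 20 min at room temperature. AC50 from Hill fits.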
For orientation: In qHTS, concentration-response curves come from the screen itself.

Values without a mark were called inactive.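 Rule for the calls, unless noted: active = dose-dependent loss of cell ATP signal giving a full or clear fitted curve, ranked by lower potency value; inconclusive = weak partial curve or response only at the top dose; inactive = no loss of viability signal.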 Records with an inconclusive call do not appear.
Potency is the fitted concentration of half-maximal effect.

Lysosomal acid glucosylceramidase (Homo sapiens), sequence (P04062 whole entry, looked up): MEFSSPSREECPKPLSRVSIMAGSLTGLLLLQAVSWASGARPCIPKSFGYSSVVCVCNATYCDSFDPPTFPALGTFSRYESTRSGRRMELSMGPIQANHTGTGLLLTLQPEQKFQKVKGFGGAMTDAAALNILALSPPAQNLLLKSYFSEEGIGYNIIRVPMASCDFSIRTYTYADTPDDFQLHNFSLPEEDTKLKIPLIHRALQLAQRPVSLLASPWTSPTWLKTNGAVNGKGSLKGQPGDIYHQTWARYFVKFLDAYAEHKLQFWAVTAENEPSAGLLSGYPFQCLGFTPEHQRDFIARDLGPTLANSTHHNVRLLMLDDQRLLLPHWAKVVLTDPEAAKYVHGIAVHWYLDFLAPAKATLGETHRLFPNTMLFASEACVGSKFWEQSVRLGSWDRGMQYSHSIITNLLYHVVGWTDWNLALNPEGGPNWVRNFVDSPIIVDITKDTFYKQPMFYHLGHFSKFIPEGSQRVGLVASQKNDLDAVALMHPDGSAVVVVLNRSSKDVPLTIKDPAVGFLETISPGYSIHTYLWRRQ

On to `Cc1ccccc1CN1C2=NCCN2C(=O)C2=C1CCN(Cc1ccccc1)C2`, for which the Potency in test [1] was greater than 11.4 µM.

Consider `CC(=O)O[C@@H]1CC(C)=C2[C@H]1[C@H](C)CC[C@H]2/C=C(\C)C(=O)O`, for which the Potency in test [2] was greater than 92 µM.

In the case of `Cc1ccc(N)cc1O`, the Potency in test [2] was greater than 92 µM.

The values are drawn from PubChem BioAssay (NCATS).
